# Source: PubChem BioAssay (Johns Hopkins Ion Channel Center)
# In the library only some 1.6% were active in any assay of this set; here they are far more common.
# KCNQ2 block: blocks the rat KCNQ2 potassium channel; O88943; CHO-K1 KCNQ2, FluxOR thallium flux, 20 min; stronger effect = lower value; B-score at 10 µM; 310,000 compounds, 1.1% hits; AID 2156;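 active means fluorescence ratio B-score at most minus 3 library SDs, with starting brightness B-score within 2 library SDs, cut at about -5.5 in these data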
# Target sequence (O88943 whole entry, looked up): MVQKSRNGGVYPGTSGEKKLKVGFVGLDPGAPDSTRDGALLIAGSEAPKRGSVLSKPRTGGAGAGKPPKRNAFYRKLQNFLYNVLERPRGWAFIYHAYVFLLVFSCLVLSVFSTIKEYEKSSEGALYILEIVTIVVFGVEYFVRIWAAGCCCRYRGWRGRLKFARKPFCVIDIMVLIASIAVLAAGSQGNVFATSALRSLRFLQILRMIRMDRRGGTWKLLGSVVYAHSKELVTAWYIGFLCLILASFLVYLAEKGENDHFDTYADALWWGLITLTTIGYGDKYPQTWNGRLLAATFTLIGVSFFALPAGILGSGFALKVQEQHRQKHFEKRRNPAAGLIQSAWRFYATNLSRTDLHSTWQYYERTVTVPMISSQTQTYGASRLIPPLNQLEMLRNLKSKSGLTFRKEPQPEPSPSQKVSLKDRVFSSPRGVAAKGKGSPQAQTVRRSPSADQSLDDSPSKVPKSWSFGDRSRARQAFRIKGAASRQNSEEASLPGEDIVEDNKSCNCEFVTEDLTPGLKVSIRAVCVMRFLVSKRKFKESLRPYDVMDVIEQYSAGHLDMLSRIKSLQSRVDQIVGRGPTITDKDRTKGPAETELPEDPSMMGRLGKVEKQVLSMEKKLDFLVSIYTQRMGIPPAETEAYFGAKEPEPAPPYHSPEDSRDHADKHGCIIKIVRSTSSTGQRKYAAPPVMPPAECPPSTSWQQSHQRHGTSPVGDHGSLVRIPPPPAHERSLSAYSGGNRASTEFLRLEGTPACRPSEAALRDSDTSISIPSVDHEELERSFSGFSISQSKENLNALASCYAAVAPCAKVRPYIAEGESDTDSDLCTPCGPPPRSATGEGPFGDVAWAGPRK
# KCNQ2 enhance: KCNQ2 (rat) channel potentiation; AID 2239; CHO-K1 KCNQ2, FluxOR thallium flux fluorescence; stronger effect = higher value; B-score at 10 µM; O88943; 310,000 compounds, 0.54% hits;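 active means fluorescence ratio B-score at least 3 SD of library B-scores, with initial fluorescence B-score within 3 of them, cut at about 5.3 in these data; same plate scores as AID 2156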;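 further: B-score of peak minus minimum over baseline fluorescence ratio after K+ and Tl+ stimulus; positive B-score means potentiation of KCNQ2 with more thallium influx and brighter signal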
# Kir21 confirm: confirmation of mouse Kir2.1 potassium channel inhibitors | Kir2.1-expressing cells, FluxOR thallium flux fluorescence; stronger effect = lower value | Tl flux remaining, % of negative control (stronger effect = lower value), % at 10 µM | 2,300 compounds, 41% hits | AID 2032 | shares compounds with KCNQ2 enhance;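 active means Primary-screen hit whose thallium flux fell at least 3 control SD below untreated wells in both duplicates, with normal baseline fluorescence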;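 further: 0% = blank wells without stimulus and 100% = stimulated no-compound controls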
# HEK293 ctr: alters thallium flux in parental HEK293 cells, Kir2.1 counter-screen; AID 2105; 2,300 compounds, 19% hits; FluxOR thallium flux fluorescence; 0% = unstimulated blank wells; FluxOR signal as % of negative control (100 = no effect), % at 10 µM; shares compounds with KCNQ2 enhance;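 active means dye signal at least 3 control SD above or below untreated wells in both duplicates, raw fluorescence within 3, either direction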;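 further: percent is based on the flux ratio of peak minus minimum fluorescence over baseline F0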
# CHO-K1 Tl ctr: alters thallium flux in parental CHO-K1 cells, KCNQ2 counter-screen | 1,200 compounds, 43% hits | shares compounds with KCNQ2 enhance | FluxOR thallium flux fluorescence; zero = vehicle mean+3SD, 100% = vehicle-minus-blank window | activity increase over 3SD of controls, % at 10 µM;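 active means signal rise of at least 3 SD above the untreated control mean, in both duplicate wells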;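 further: counter screen of KCNQ2 potentiator hits so any rise reflects channel-independent effects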
# KCNQ1 pot spec: selectivity of KCNQ2 potentiators: effect on human KCNQ1; shares compounds with KCNQ2 enhance; CHO KCNQ1 stable, FluxOR thallium flux fluorescence; beyond 3SD, as % of vehicle-control signal; activation over 3SD threshold, % at 10 µM; 1,200 compounds, 28% hits;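 active means fluorescence ratio rise of at least 3 SD of vehicle wells above their mean, in both replicate wells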;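 further: 0% = vehicle mean plus 3 SD and 100% = vehicle minus unstimulated blank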
# KCNQ2 pot conf: rat KCNQ2 channel potentiator confirmation; shares compounds with KCNQ2 enhance; CHO-KCNQ2 cells, FluxOR thallium flux fluorescence; potentiation, less the hit threshold, % at 10 µM; 1,200 compounds, 68% hits;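 active means fluorescence ratio rising 3 SD or more over the vehicle control mean in both replicates, plus primary screen hit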;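 further: peak minus minimum thallium fluorescence divided by baseline after K/Tl stimulus; 0% = vehicle mean plus 3 SD and 100% = vehicle minus unstimulated blank difference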
# Kir21 spec: mouse Kir2.1 off-target activity of KCNQ2 potentiators. shares compounds with KCNQ2 enhance. HEK293 Kir2.1, FluxOR thallium flux fluorescence. activity over 3SD threshold, % at 10 µM. 1,200 compounds, 2% hits. AID 2345;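 active means fluorescence ratio rise of at least 3 SD above the vehicle-control mean, seen in both replicates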;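 further: 0% = vehicle mean plus 3 SD and 100% = vehicle minus no-stimulus blank window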
# KCNQ2 W236L pot: rat KCNQ2 W236L mutant potentiation by KCNQ2 potentiators. CHO KCNQ2-W236L, automated patch clamp current. AID 2558. 940 compounds, 10% hits. current increase over 3SD of negative controls (%), stronger effect = higher value, % at 25 µM. shares compounds with KCNQ2 enhance;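 active means current increase at least 3 SD of the untreated controls above them in both duplicate recordings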
# Starred values were filed as active, the others as inactive; i = inactive; · = no result given.
SMILES,KCNQ2 block,KCNQ2 enhance,Kir21 confirm,HEK293 ctr,others
COc1ccc(S(=O)(=O)NCc2csc(-c3cccnc3)n2)cc1,i,0.52,·,·,
CN(Cc1ccccc1)C(=O)CCn1c(=O)oc2ccccc21,i,1,·,·,
O=C(Cc1ccc(-n2cnnn2)cc1)NC12CC3CC(CC(C3)C1)C2,i,6.18*,i,i,CHO-K1 Tl ctr=83.0*;KCNQ1 pot spec=-17.4;KCNQ2 pot conf=3.4*;Kir21 spec=-41.0;KCNQ2 W236L pot=i
CC(=O)c1ccc(S(=O)(=O)Oc2ccc(-c3ccc(C(=O)O)cc3)cc2)cc1,i,1.46,·,·,
O=C(Nc1ccc([N+](=O)[O-])cc1)Nn1cnnc1,i,·,·,·,
S=C(Nc1ccccc1)N1CCCCC1,i,6.94*,i,i,CHO-K1 Tl ctr=-13.7;KCNQ1 pot spec=6.3*;KCNQ2 pot conf=-14.0;Kir21 spec=-28.9
COc1ccc(CNC(C)CCc2ccccc2)cc1 (centres undefined),i,3.06,40.5%*,i,
COc1ccc(CN2CCNC(=O)C2CC(=O)NC2CCCCCCC2)cc1C (centres undefined),i,·,·,·,
O=C(CC12CC3CC(CC(C3)C1)C2)NCC(c1ccc(F)cc1)N1CCOCC1 (centres undefined),i,11.2*,i,i,CHO-K1 Tl ctr=-13.3;KCNQ1 pot spec=-14.9;KCNQ2 pot conf=35.5*;Kir21 spec=-49.3;KCNQ2 W236L pot=i
COc1cccc(C(C)NC(=S)NCc2ccc(F)cc2)c1 (centres undefined),i,3.23,47.5%*,i,
CC(c1ccco1)N(C(=O)CSc1ccc(Br)cc1)c1ccccn1 (centres undefined),i,·,69.0%*,i,
CC(C)(C)c1csc(N/N=C/c2cccnc2)n1,i,1.5,·,·,
CCCCn1c(N)c(N(CCC(C)C)C(=O)C2CC(=O)N(c3ccc(OC)cc3OC)C2)c(=O)[nH]c1=O (centres undefined),i,·,·,·,
CSc1scc2c1-c1nc(SCC(=O)C(C)(C)C)ncc1CC2,i,6.68*,i,i,CHO-K1 Tl ctr=-10.9;KCNQ1 pot spec=61.0*;KCNQ2 pot conf=2.8*;Kir21 spec=-37.2;KCNQ2 W236L pot=i
Cn1c(COc2ccccc2)nnc1SCC(=O)NC1CCCC1,i,·,·,·,
c1ccc(CNc2c3ccccc3nc3ccccc23)cc1,i,1.06,23.5%*,i,
COc1cc(CC(=O)NC2CCCc3ccccc32)cc(OC)c1OC (centres undefined),i,0.39,·,·,
Cc1ccc(C)c(N2CCN(S(=O)(=O)c3c(C(=O)N4CCCCC4)c(C)n(C)c3C)CC2)c1,i,·,·,·,
CCOc1ccc(Nc2nc(N)c3ccccc3n2)cc1,i,0.08,50.5%*,i,
COc1ccc(NCc2cccnc2)cc1,i,0.51,·,·,
CN(C)c1ccc(Nc2nc(N)c3ccccc3n2)cc1,i,1.52,32.5%*,i,
COc1cc(CNCCc2ccc(F)cc2)ccc1OCc1ccc(Cl)nc1,i,·,32.5%*,i,
Nc1ccccc1C(=O)N1CCc2ccccc21,i,0.86,·,·,
CC(=O)N1c2ccc(S(=O)(=O)N(C)Cc3ccccc3)cc2CC1C (centres undefined),i,1.15,·,·,
N#Cc1c(Cl)nsc1NC(=O)c1ccccc1,i,1.1,·,·,
SMILES,KCNQ2 block,KCNQ2 enhance,Kir21 confirm,HEK293 ctr,others
COc1ccc(-c2cc(C(=O)N3CCCC3)c3ccccc3n2)cc1OC,i,0.4,·,·,
OC(COc1ccc2cc(Br)ccc2c1)CN1CCCC1 (centres undefined),i,·,38.5%*,i,
COc1cccc(N2CCN(c3ccc4nnc(CCC(=O)Nc5ccccc5OC)n4n3)CC2)c1,i,·,·,·,
O=C(CC(NC(=O)c1ccccc1Cl)c1ccccc1)NCCc1ccc(Cl)cc1 (centres undefined),i,·,·,·,
CC1CCCCN1C(=O)CSc1nc2cc3c(cc2c(=O)n1Cc1ccc2c(c1)OCO2)OCO3 (centres undefined),i,·,·,·,
Clc1ccc(CN(Cc2ccccc2)C(c2cccs2)c2nnnn2C2CCCC2)cc1 (centres undefined),i,·,·,·,
CCNC(=S)/N=C(/Nc1ccccc1)Nc1nc(C)cc(C)n1,i,0.68,i,i,
O=C(Nc1ccsc1C(=O)O)c1ccc(Cl)cc1,i,·,·,·,
